Compound activity as filed in PubChem.
In the library only some 0.47% were active in any assay of this set; here they are far more common.
AID inhibitor – activation induced cytidine deaminase inhibition | hit rate 0.32% among 91,000 | Potency, µM (series often up to 115 µM), most hits filed as inhibitors | AID deamination FRET fluorescence, UDG-coupled, 4 h | Q9GZX7; also: nearly all actives have a fitted effect of over 25% in size
Target sequence (Q9GZX7 whole entry, looked up): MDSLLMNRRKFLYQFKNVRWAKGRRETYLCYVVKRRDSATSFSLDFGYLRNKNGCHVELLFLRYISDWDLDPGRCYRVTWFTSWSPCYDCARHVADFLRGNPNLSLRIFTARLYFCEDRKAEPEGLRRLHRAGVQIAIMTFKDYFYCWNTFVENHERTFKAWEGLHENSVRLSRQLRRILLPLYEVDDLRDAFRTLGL
UDG counter – counter-screen for AID inhibitors: uracil-DNA glycosylase inhibition; AID 1347430; FRET deamination/UDG coupled assay, UDG read, 4 h; hit rate 0.14% among 91,000; Potency, µM (highest dose often 115 µM), inactives show at the top dose activity change, negative = inhibition, most hits filed as inhibitors; also: nearly all actives have a fitted effect of over 65% in size
An asterisk follows results filed as active; i = inactive; ? = inconclusive; [ ] = remark or other dose. Calls follow the shape of the dose curve; as a rule, active = well fitted curve in the direction sought with a large enough effect; inconclusive = small, poorly fitted or top-dose-only effect, or another doubt; inactive = no such curve, though single readings can be large; an effect the other way counts as inactive or inconclusive. % is scaled to controls: 0 for no effect and ±100 for the full control effect; potency is read from the fitted curve at half-maximal effect.

SMILES	AID inhibitor	UDG counter
O=C(Nc1nonc1-c1ccc2c(c1)CCCC2)c1cc(=O)c2ccc(Br)cc2o1	20µM*	16%
COc1ccc(CCN2CCC(CNC(=O)c3cnn(-c4cccc(Cl)c4)c3C3CCN(C(=O)OC(C)(C)C)CC3)CC2)cc1	35µM*	-17%
CC(=O)N1CCc2c(sc3c2c(=O)n(Cc2ccccc2)c(=O)n3Cc2ccc(Cl)cc2)C1	i	1%
COc1cccc(-c2nn(C)c3sc(C(=O)N4CCN(c5cccc(C)c5)C(C)C4)cc23)c1 (centres undefined)	40µM*	?
COC(=O)c1ccc(Oc2c(C)oc3cc(OCc4ccccc4F)ccc3c2=O)cc1	i	-12%
COc1ccc(CNCCC(c2ccc3c(c2)OCO3)c2ccccc2OC)cc1 (centres undefined)	50µM*	-15%
Cc1ccc(Nc2nc(NC3CCCCC3)nc3c2cnn3C)c(C)c1	i	-7%
CN1C(=O)Cc2cc(S(=O)(=O)CCC(=O)N3CCN(c4ccccc4F)CC3)ccc21	i	?
COc1cc(NC(=O)CCc2nnc3c(=O)n(-c4ccc(C)c(C)c4)ccn23)cc(OC)c1OC	i	11%
CC(=O)c1ccc(NC(=O)NCCNc2ccc(C#N)cn2)cc1	i	6%
CC(=O)N1CCc2c(sc3c2c(=O)n(Cc2ccccc2)c(=O)n3Cc2cccc(Cl)c2)C1	32µM*	?
Cc1ccc(C)c(N2CCN(CCCNC(=O)c3ccc4nc(N5CCCCC5)sc4c3)CC2)c1	40µM*	-11%
Cc1ccc(CSc2nnnn2-c2c(C)n(C)n(-c3ccccc3)c2=O)cc1	i	0%
c1ccc(-c2ccc(CNCc3ccncc3)o2)cc1	i	-11%
C=Cc1ccc(CSc2nc(-c3ccccc3C)nc3c2Cc2c(CO)cnc(C)c2O3)cc1	45µM*	-8%
COc1ccc(OCc2nc3ccccc3n2Cc2ccc(C(C)(C)C)cc2)cc1	?	-25%
COC(=O)Cc1c(C)c2ccc(OCC(=O)OC(C)(C)C)cc2oc1=O	i	2%
COc1cc(NC(=O)COCc2cc(-c3ccc4c(c3)OCO4)on2)cc(OC)c1	i	?
COc1ccccc1N1CCN(C(=O)c2cn(CC(C)C)c(=O)c3c2c2ccccc2n3C)CC1	i	-5%
Cc1ccc(N2CC(c3nc4ccccc4n3CCC3CCCCC3)CC2=O)cc1 (centres undefined)	i	?
CCN(CC)C(=O)COc1cc2oc(=O)cc(C)c2cc1Cl	i	-1%
CC(C)NCC(O)c1cc(O)cc(O)c1 (centres undefined)	i	2%
CCn1cc2nc(SCc3cccc(C)c3)n(CCc3ccccc3)c(=O)c2n1	35µM*	-23%
Cc1ccc2nc(Cl)c3cc(C(=O)N4CCCC(C)C4)sc3c2c1 (centres undefined)	40µM*	-24%
Cc1ccc(C(=O)NC(C)(C)CO)cc1	i	2%
SMILES	AID inhibitor	UDG counter
Cc1ccc(NC(=O)Nc2nnc(N(C)Cc3ccccc3)s2)c(C)c1	i	-10%
Cc1ccccc1Cn1c(SCc2ccc(C(=O)NCc3cccs3)cc2)nc2ccncc21	i	3%
COc1cccc(/C=C/c2nc(C#N)c(NCc3ccco3)o2)c1	i	-8%
O=C(Cc1scnc1-c1cccs1)NCCc1ccccc1F	i	-4%
CCOc1c(/C=N/O)cccc1OC	i	12%
Cc1ccc(C)c(N2CCN(C(=O)c3cn(CC(C)C)c(=O)c4c3c3ccccc3n4C)CC2)c1	28µM*	?
O=Cc1ccc(O)c(Cl)c1	i	0%
Cc1ccc2nc(Cl)c3cc(C(=O)N4CCCCC4C)sc3c2c1 (centres undefined)	?	-4%
CCN(Cc1ccccc1)Cc1csc(C)c1C	i	3%
CCCOc1ccc(-c2nn(-c3ccccc3)cc2C2NC(=O)NC(C)=C2C(=O)OCC)cc1 (centres undefined)	?	89µM*
Cc1ccc(C)c(N2CCN(CCCNC(=O)c3cnn(-c4cccc(Cl)c4)c3C3CCN(C(=O)OC(C)(C)C)CC3)CC2)c1	35µM*	-20%
COC(=O)C1=C(C)N(c2ccc(F)cc2)C(=O)CC1C(=O)Nc1ccc(C(C)=O)cc1 (centres undefined)	i	-10%
Cc1oc(-c2ccc(Cl)cc2)nc1CS(=O)CC(=O)N1CCN(c2cccc(C(F)(F)F)c2)CC1 (centres undefined)	?	-11%[57.5 µM]
COc1cc(/C=C/C(=O)C2C(=O)C=C(C)OC2=O)cc(Cl)c1OC(F)F (centres undefined)	i	6%
COc1ccc(CNC(=O)C(=O)NCC(c2ccc3c(c2)OCO3)N2CCOCC2)cc1 (centres undefined)	i	1%[57.5 µM]
NNCCc1ccccc1	45µM*	32µM*
CCOC(=O)c1c(C)oc2nc(C)nc(NC(C)c3ccccc3)c12 (centres undefined)	79µM*	-15%
CCOC(=O)C1CCCN(CCOc2cccc(C(F)(F)F)c2)C1 (centres undefined)	i	-2%
